Test results reported in PubChem BioAssay (Tox21).
A number with no mark means an inactive call. Activity calls are given as the source filed them. The call rests on the fitted dose curve; in most records, active means well fitted curve in the direction sought with a large enough effect in the repeat runs; inconclusive means weak or mixed curves; inactive means flat fitted curve, though single readings scatter.

Experiment: qHTS assay to test for compound auto fluorescence at 460 nm (blue) in HEK293 cell free culture (AID 720681)
Details: cell-free medium, autofluorescence 405/460 nm (blue); series mostly up to 91.3 µM
Method in brief: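 Compounds were added to cell-free DMEM with 10% FBS and fluorescence read directly. The blue channel used 405 nm excitation and 460 nm emission, with triamterene as the reference fluorophore.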
On the % scale 0 is the no-effect control and ±100 the full control effect.

SMILES	outcome	fluorescence, % of fluorescent control
CC(C)C[C@H]1C(=O)N2CCC[C@H]2[C@]2(O)O[C@](NC(=O)[C@@H]3C=C4c5cccc6[nH]c(Br)c(c56)C[C@H]4N(C)C3)(C(C)C)C(=O)N12	inactive	
Cc1[nH]c(C)c(Cl)c(=O)c1Cl	inactive	
CC(C)Nc1ccc(NC(C)C)c2c1C(=O)c1ccccc1C2=O	inactive	
Cc1cccc(Nc2ccccc2)c1	inactive	
O=C1CCCCCCCCCCCC(=O)OCCO1	inactive	
COc1cc(Cl)ccc1Oc1ccc(Cl)cc1Cl	inactive	
Cc1cccc(C)c1OCC(=O)N[C@@H](Cc1ccccc1)[C@@H](O)C[C@H](Cc1ccccc1)NC(=O)[C@H](C(C)C)N1CCCNC1=O	inactive	
CCCCCCCCCCCCCCOS(=O)(=O)O	inactive	
CCN(CC)CCOC(=O)C(c1ccccc1)C1CCCCC1 (stereo not drawn)	inactive	
Cc1c(N)cccc1[N+](=O)[O-]	inactive	
CC(C)O.CC(C)O.CCOC(=O)/C=C(\C)O.CCOC(=O)/C=C(\C)O.[Ti]	inactive	
C#Cc1cccc(Nc2ncnc3cc(OCCOC)c(OCCOC)cc23)c1	inactive	
O=C(O)C1(C(=O)Nc2ccc(Cl)cc2Cl)CC1	inactive	
O=C(CS)Nc1ccccc1	inactive	
COc1cc(Cl)c(OC)cc1N	inactive	
COc1cccc(N(C)C(=S)Oc2ccc3c(c2)CCCC3)n1	inactive	
CC1CCC(=O)C1=O (stereo not drawn)	inactive	
CC[N+](C)(CC)CCOC(=O)C(O)(c1ccccc1)C1CCCCC1 (stereo not drawn)	inactive	
CCCCCCCC/C=C\CCCCCCCC(=O)OCC	inactive	

SMILES	outcome	fluorescence, % of fluorescent control
O=C(O)CC(=O)C(=O)O	inactive	
CCc1cc(C2=C(C(=O)O)N(c3ccccc3C(F)(F)F)S(=O)(=O)c3ccccc32)cc2c1OCO2	inactive	
CCCCNc1ccc(C(=O)OCCOCCOCCOCCOCCOCCOCCOCCOCCOC)cc1		-0.35% [at 18.6 µM]
CCC(C)c1cc(C(C)(C)C)c(O)c(C(C)(C)C)c1 (stereo not drawn)	inactive	
CNCCCCOc1ccccc1Cc1ccccc1	inactive	
CCOC(=O)COC(=O)c1cc(Oc2ccc(C(F)(F)F)cc2Cl)ccc1[N+](=O)[O-]	inactive	
Nc1ncn([C@H]2C[C@H](O)[C@@H](CO)O2)c(=O)n1	inactive	
NC(N)=NCCC[C@H](N)C(=O)O	inactive	
C=CC(=O)OCCOCCOC(=O)C=C	inactive	
CN(C)c1ccc(/C=C/c2ccc([N+](=O)[O-])cc2)cc1		-0.202% [at 3.72 µM]
CCCCCCCCCCO[C@@H]1O[C@H](CO)[C@@H](O)[C@H](O)[C@H]1O	inactive	
CCCNCC(O)COc1ccccc1C(=O)CCc1ccccc1 (stereo not drawn)	inactive	
O=C(Nc1ccccc1)c1ccccc1O	inactive	
CN1CCC(=C2c3ccccc3Sc3ccccc32)CC1	inactive	
C=CCOc1ccccc1OCC(O)CNC(C)C (stereo not drawn)		0.179% [at 18.6 µM]
C=CC(=O)OCCOCCOCCOCCOC(=O)C=C	inactive	
O=C(O)c1nc(Cl)c(Cl)c(Cl)c1Cl	inactive	
CCO[C@H](Cc1ccc(OCCc2ccc(OS(C)(=O)=O)cc2)cc1)C(=O)O	inactive	
CCCCCCCCCCCCCCCCOS(=O)(=O)O	inactive	
